The nature of experiment [1]: NCI Yeast Anticancer Drug Screen. Data for the rad50 strain (AID 155).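 Note: 0% = growth of vehicle-only cultures of the same strain.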 The following applies: S. cerevisiae rad50 strain growth inhibition, hits give high values. Put shortly: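 Yeast carrying a defined DNA repair defect were exposed to test compounds, and growth was compared with vehicle-treated controls to give percent inhibition.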
Experiment [2] can be described thus: NCI Yeast Anticancer Drug Screen. Data for the mec2-1 strain (AID 157). The following applies: S. cerevisiae mec2-1 strain, hits give high values. Put shortly: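 Readout is yeast growth inhibition, normalised to vehicle-treated controls, in the mec2-1 strain exposed to compound.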
A short description of experiment [3]: NCI Yeast Anticancer Drug Screen. Data for the sgs1 mgt1 strain (AID 161).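 Note: 0% = growth of cultures given vehicle only.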 The following applies: S. cerevisiae sgs1 mgt1 strain, hits give high values. In short, it runs like this:
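Percent growth inhibition was derived by comparing compound-exposed mutant yeast with vehicle-exposed cultures. The strain carries alterations in DNA damage repair.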

Experiment [4] is described as follows: NCI Yeast Anticancer Drug Screen. Data for the cln2 rad14 strain (AID 165).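 Note: 0% = growth equal to vehicle treated cultures.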 As to conditions: S. cerevisiae cln2 rad14 strain, hits give high values. Put shortly:
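Relative to vehicle controls, growth inhibition of compound-treated cln2 rad14 yeast was recorded.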

Experiment [5] is described as follows: NCI Yeast Anticancer Drug Screen. Data for the bub3 strain (AID 167). As to conditions: S. cerevisiae bub3 mutant strain, hits give high values. In short, it runs like this:
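Compounds were applied to a genetically altered yeast strain carrying a cell-cycle control defect. Growth inhibition was scored against vehicle-treated controls.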

Experiment [6] in a line: NCI Yeast Anticancer Drug Screen. Data for the mlh1 rad18 strain (AID 175). As to conditions: S. cerevisiae mlh1 rad18 strain growth inhibition, hits give high values. In short, it runs like this: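 Test agents were incubated with a yeast strain of defined genotype (DNA damage repair defect). Inhibition of growth was derived by comparison with vehicle-exposed cultures.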

Where [7] appears, read: at 5.0 µM (retest, dose inferred, filed as 0.5).
Setting [8] is: at 50.0 µM (retest, dose inferred, filed as 5.0).

The panel holds about 79,000 compounds, 15% with a hit somewhere; the sample as a whole holds those more often. Values without a mark were called inactive. Activity calls are given as the source filed them. Cut-off read from the data, not from the text of the source: active = growth inhibition above about 70%; inactive = the rest.

Turning to `CCN1CCC(O)(/C=C/c2cccc(C)c2)C(C(=O)/C=C/c2cccc(C)c2)C1` (stereo not given), the growth inhibition in experiment [1] (setting [7]) is 42%; in experiment [1] (setting [8]), 96% (active); in experiment [1] (at 50.0 µM), 91% (active); in experiment [2] (setting [7]), 41%; in experiment [2] (setting [8]), 98% (active); in experiment [2] (at 50.0 µM), 93% (active). Moreover, the growth inhibition in experiment [3] (setting [7]) is 95% (active); in experiment [3] (setting [8]), 92% (active); in experiment [3] (at 50.0 µM) it was 90.8% (active); in experiment [4] (setting [7]), 91% (active); in experiment [4] (setting [8]), 93% (active); in experiment [4] (at 50.0 µM), 90.2% (active). Besides, the growth inhibition was 95% (active) in experiment [5] (setting [7]); 96% (active) in experiment [5] (setting [8]); 88.2% (active) in experiment [5] (at 50.0 µM); 64% in experiment [6] (setting [7]); 98% (active) in experiment [6] (setting [8]); 92.7% (active) in experiment [6] (at 50.0 µM).
As for `Cc1[nH]nc(C(F)(F)F)c1N=NN1CCOCC1`, the growth inhibition in experiment [1] (setting [7]) was 62%; in experiment [1] (setting [8]), 99% (active); in experiment [1] (at 50.0 µM) it was 99.2% (active); in experiment [2] (setting [7]) it was 89% (active); in experiment [2] (setting [8]), 99% (active); in experiment [2] (at 50.0 µM), 99.7% (active). Moreover, the growth inhibition in experiment [3] (setting [7]) was 55%; in experiment [3] (setting [8]), 99% (active); in experiment [3] (at 50.0 µM), 99.5% (active); in experiment [4] (setting [7]) it was 47%; in experiment [4] (setting [8]), 99% (active); in experiment [4] (at 50.0 µM), 99.5% (active). The growth inhibition in experiment [5] (setting [7]) is 19%; in experiment [5] (setting [8]), 99% (active); in experiment [5] (at 50.0 µM), 99.4% (active); in experiment [6] (setting [7]) it was 79% (active); in experiment [6] (setting [8]), 99% (active); in experiment [6] (at 50.0 µM), 99.5% (active).
Consider `O=Cc1cc(-c2ccccc2)n(-c2ccccc2)c1-c1ccccc1`, for which the growth inhibition in experiment [1] (setting [7]) was 18%; in experiment [1] (setting [8]), 18%; in experiment [1] (at 50.0 µM), 64.3%; in experiment [2] (setting [7]), 2%; in experiment [2] (setting [8]), -3%; in experiment [2] (at 50.0 µM), 22.2%. The growth inhibition was -6% in experiment [3] (setting [7]); 16% in experiment [3] (setting [8]); 63% in experiment [3] (at 50.0 µM); -6% in experiment [4] (setting [7]); 27% in experiment [4] (setting [8]); 0% in experiment [4] (at 50.0 µM). The growth inhibition was 0% in experiment [5] (setting [7]); 9% in experiment [5] (setting [8]); 35.9% in experiment [5] (at 50.0 µM); -1% in experiment [6] (setting [7]); 16% in experiment [6] (setting [8]); 47.3% in experiment [6] (at 50.0 µM).
As to `CC(C)OC(=O)c1ccccc1C(=C1C=C(Br)C(=O)C(Br)=C1)c1cc(Br)c(O)c(Br)c1`, the growth inhibition in experiment [1] (setting [7]) is 85% (active); in experiment [1] (setting [8]), 95% (active); in experiment [1] (at 50.0 µM), 90.7% (active); in experiment [2] (setting [7]) it was 88% (active); in experiment [2] (setting [8]), 98% (active); in experiment [2] (at 50.0 µM), 91.9% (active). Also, the growth inhibition was 70% (active) in experiment [3] (setting [7]); 95% (active) in experiment [3] (setting [8]); 90.9% (active) in experiment [3] (at 50.0 µM); 96% (active) in experiment [4] (setting [7]); 97% (active) in experiment [4] (setting [8]); 88.2% (active) in experiment [4] (at 50.0 µM). Further, the growth inhibition was 94% (active) in experiment [5] (setting [7]); 97% (active) in experiment [5] (setting [8]); 91% (active) in experiment [5] (at 50.0 µM); 96% (active) in experiment [6] (setting [7]); 96% (active) in experiment [6] (setting [8]); 90.5% (active) in experiment [6] (at 50.0 µM).
For `O=C(/C=C/c1ccccc1)NOC(=O)/C=C/c1ccccc1`, the growth inhibition in experiment [1] (setting [7]) was 42%; in experiment [1] (setting [8]) it was 93% (active); in experiment [1] (at 50.0 µM), 97.5% (active); in experiment [2] (setting [7]), 34%; in experiment [2] (setting [8]) it was 95% (active); in experiment [2] (at 50.0 µM), 99.2% (active). Also, the growth inhibition was 66% in experiment [3] (setting [7]); 94% (active) in experiment [3] (setting [8]); 98.9% (active) in experiment [3] (at 50.0 µM); 25% in experiment [4] (setting [7]); 91% (active) in experiment [4] (setting [8]); 98.5% (active) in experiment [4] (at 50.0 µM). In addition, the growth inhibition was 34% in experiment [5] (setting [7]); 92% (active) in experiment [5] (setting [8]); 99% (active) in experiment [5] (at 50.0 µM); 42% in experiment [6] (setting [7]); 93% (active) in experiment [6] (setting [8]); 98.5% (active) in experiment [6] (at 50.0 µM).
`COc1ccc(C2=C(Cl)C(=O)N(c3ccccc3Cl)C(=O)C2(Cl)Cl)cc1`: the growth inhibition is 19% in experiment [1] (setting [7]); 96% (active) in experiment [1] (setting [8]); 92.7% (active) in experiment [1] (at 50.0 µM); -1% in experiment [2] (setting [7]); 95% (active) in experiment [2] (setting [8]); 98.7% (active) in experiment [2] (at 50.0 µM). For the same compound, the growth inhibition in experiment [3] (setting [7]) is 17%; in experiment [3] (setting [8]), 97% (active); in experiment [3] (at 50.0 µM), 97.5% (active); in experiment [4] (setting [7]), -5%; in experiment [4] (setting [8]), 96% (active); in experiment [4] (at 50.0 µM) it was 71.5% (active). For the same compound, the growth inhibition in experiment [5] (setting [7]) is 0%; in experiment [5] (setting [8]), 97% (active); in experiment [5] (at 50.0 µM) it was 97.1% (active); in experiment [6] (setting [7]) it was 17%; in experiment [6] (setting [8]) it was 80% (active); in experiment [6] (at 50.0 µM), 97.4% (active).
In the case of `CC(=O)Oc1ccc(/C=C/c2ccncc2)cc1`, the growth inhibition is -164% in experiment [1] (setting [7]); -78% in experiment [1] (setting [8]); 67.8% in experiment [1] (at 50.0 µM); -47% in experiment [2] (setting [7]); -33% in experiment [2] (setting [8]); 44% in experiment [2] (at 50.0 µM). The growth inhibition was -65% in experiment [3] (setting [7]); 7% in experiment [3] (setting [8]); 60% in experiment [3] (at 50.0 µM); -58% in experiment [4] (setting [7]); -32% in experiment [4] (setting [8]); 50.1% in experiment [4] (at 50.0 µM). Moreover, the growth inhibition in experiment [5] (setting [7]) was -58%; in experiment [5] (setting [8]), 6%; in experiment [5] (at 50.0 µM), 84.7% (active); in experiment [6] (setting [7]) it was -157%; in experiment [6] (setting [8]) it was -69%; in experiment [6] (at 50.0 µM), 48.2%.
For `CCCCCCCCCCCCCCCC1=NCCN1C`, the growth inhibition in experiment [1] (setting [7]) was 14%; in experiment [1] (setting [8]) it was 99% (active); in experiment [1] (at 50.0 µM), 99.1% (active); in experiment [2] (setting [7]), 9%; in experiment [2] (setting [8]), 100% (active); in experiment [2] (at 50.0 µM) it was 99.5% (active). The growth inhibition in experiment [3] (setting [7]) is 29%; in experiment [3] (setting [8]) it was 99% (active); in experiment [3] (at 50.0 µM) it was 54.9%; in experiment [4] (setting [7]), 15%; in experiment [4] (setting [8]), 98% (active); in experiment [4] (at 50.0 µM) it was 96.5% (active). Moreover, the growth inhibition is 48% in experiment [5] (setting [7]); 99% (active) in experiment [5] (setting [8]); 99.3% (active) in experiment [5] (at 50.0 µM); 16% in experiment [6] (setting [7]); 99% (active) in experiment [6] (setting [8]); 98.9% (active) in experiment [6] (at 50.0 µM).
For `CNc1ccc2c(c1)Cc1ccccc1-2`, the growth inhibition in experiment [1] (setting [7]) was 36%; in experiment [1] (setting [8]), 92% (active); in experiment [1] (at 50.0 µM), 97.3% (active); in experiment [2] (setting [7]), 3%; in experiment [2] (setting [8]) it was 64%; in experiment [2] (at 50.0 µM), 91.8% (active). The growth inhibition was 56% in experiment [3] (setting [7]); 86% (active) in experiment [3] (setting [8]); 96.9% (active) in experiment [3] (at 50.0 µM); 2% in experiment [4] (setting [7]); 79% (active) in experiment [4] (setting [8]); 92.8% (active) in experiment [4] (at 50.0 µM). The growth inhibition in experiment [5] (setting [7]) was -7%; in experiment [5] (setting [8]), 45%; in experiment [5] (at 50.0 µM), 77.2% (active); in experiment [6] (setting [7]), 26%; in experiment [6] (setting [8]), 92% (active); in experiment [6] (at 50.0 µM), 97.2% (active).
As for `Cn1c(=S)c2[nH]c(SCCN3CCCC3)nc2n(C)c1=O`, the growth inhibition was 83% (active) in experiment [1] (setting [7]); 99% (active) in experiment [1] (setting [8]); 90.8% (active) in experiment [1] (at 50.0 µM); 70% (active) in experiment [2] (setting [7]); 99% (active) in experiment [2] (setting [8]); 61.2% in experiment [2] (at 50.0 µM). Besides, the growth inhibition is 53% in experiment [3] (setting [7]); 94% (active) in experiment [3] (setting [8]); 67.5% in experiment [3] (at 50.0 µM); 28% in experiment [4] (setting [7]); 79% (active) in experiment [4] (setting [8]); 1.75% in experiment [4] (at 50.0 µM). The growth inhibition is 61% in experiment [5] (setting [7]); 99% (active) in experiment [5] (setting [8]); 68% in experiment [5] (at 50.0 µM); 37% in experiment [6] (setting [7]); 95% (active) in experiment [6] (setting [8]); 97.2% (active) in experiment [6] (at 50.0 µM).

(Values after PubChem BioAssay (NCI).)
